Rows were chosen to be rich in hits. Some 0.46% of all compounds tested hit in one or more screens of this group.
CaV13 ICDI inh: Primary screen for inhibitors of IQ motif and Ca2+-dependent inactivation inhibitor domain binding in CACNA1D, Förster resonance energy transfer in living cells, …; inhibition, % at 12.3 µM; HEK cells, CFP/YFP FRET ICDI-IQ, plate reader, 10 min; percent FRET-ratio fall versus neutral wells; actives 0.098% (n = 340,000);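 active = mean replicate inhibition of at least 30% and at least 1% of replicates passing that level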;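 note: 0% = median of the neutral control wells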
PGC1a acetyl inh: PGC1a acetylation modulation, inhibitor mode | U2OS PGC1a acetylation, AlphaScreen anti-acetyl-lysine; with virally co-expressed GCN5 acetyltransferase | inhibition, % at 15.6 µM | actives 0.17% (n = 350,000);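 active = every replicate shows inhibition of at least 40%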;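 note: 0% = neutral control wells and 100% = positive control wells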
ERp5 inh: inhibitors of human ERp5; ERp5 insulin aggregation, absorbance 650 nm, 90 min; inhibition, % at 9.99 µM; actives 0.05% (n = 350,000);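 active = mean replicate inhibition above about 25%, with every replicate also reaching it, limit read from the data, passing the limit was not always enough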
ERAP1 HTS inh: blocks human ERAP1 aminopeptidase activity; recombinant ERAP1, Leu-AMC fluorescence, 60 min; actives 0.15% (n = 340,000); inhibition, % at 10.7 µM; Q9NZ08;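 active = mean replicate inhibition of at least 30%, or all replicates individually reaching that 30% level; inactive = mean below 30% and not every replicate reaching it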;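 note: 0% = neutral control wells and 100% = L-leucinethiol positive control wells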
PglD inh: PglD (C. jejuni) enzyme inhibition | purified PglD enzyme, DTNB colorimetric CoA detection | inhibition, % at 12.5 µM | actives 0.098% (n = 360,000); in the data active = inhibition above about 16%, passing the limit was not always enough
PDI turbidity: blocks human protein disulfide isomerase activity; inhibition, % at 10 µM; actives 0.052% (n = 350,000); P07237; PDI insulin aggregation turbidity, A650, 90 min;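 active = mean inhibition across replicates of 30% or more, whatever share of single replicates reach that level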
Target sequence (P07237 whole entry, looked up): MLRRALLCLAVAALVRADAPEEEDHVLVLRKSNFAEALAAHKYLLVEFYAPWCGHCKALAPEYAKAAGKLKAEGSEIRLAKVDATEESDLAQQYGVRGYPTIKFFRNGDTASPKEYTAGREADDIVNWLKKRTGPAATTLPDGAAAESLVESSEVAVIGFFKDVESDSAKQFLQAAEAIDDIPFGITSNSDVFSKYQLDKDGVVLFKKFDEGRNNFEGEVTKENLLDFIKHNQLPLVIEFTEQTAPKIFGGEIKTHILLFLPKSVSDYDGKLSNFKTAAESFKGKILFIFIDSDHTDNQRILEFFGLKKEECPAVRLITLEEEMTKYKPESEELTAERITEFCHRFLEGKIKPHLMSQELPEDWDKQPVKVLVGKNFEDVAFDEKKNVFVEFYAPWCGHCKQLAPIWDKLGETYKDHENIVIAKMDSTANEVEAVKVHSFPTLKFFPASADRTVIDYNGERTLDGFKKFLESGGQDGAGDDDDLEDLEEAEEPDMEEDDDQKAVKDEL
* hit, by the source's call; / = no result given; ! = a repeat was not active.

SMILES	CaV13 ICDI inh	PGC1a acetyl inh	ERp5 inh	ERAP1 HTS inh	PglD inh	PDI turbidity
CCN1/C(=C/c2ccc3cc(C)ccc3[n+]2CC)Sc2ccccc21	-65	/	3	18	/	-4
O=C(OCc1ccccc1)N1CCC2CC1c1cc(-c3ccc(F)cc3)ccc12 (stereo not given)	-10	63*	4	5	3	15
Cc1ccc(S(=O)(=O)N2CCCC(C(=O)NCc3ccccn3)C2)cc1 (stereo not given)	/	-19	/	/	-1	3
Cc1ccc2c(CC(=O)NNC(=O)c3ccccc3)coc2c1	-3	/	-1	-2	/	-10
Cc1ccccc1S(=O)(=O)Nc1ccc2c(c1)C(=O)N(C)[C@@H]1CC[C@H](CC(=O)O)O[C@@H]1CO2	/	-1	/	/	/	/
COc1cccc(NC(=O)N[C@H]2CC[C@H](CC(=O)NCc3ccccn3)O[C@H]2CO)c1	/	4	4	2	2	/
Cc1ccc(S(=O)(=O)Nc2ccc3c(c2)CC(=O)N([C@@H](C)CO)C[C@H](C)[C@H](CN(C)C(=O)Nc2ccccc2)O3)cc1	/	6	-2	4	0	/
Nc1nc(NCc2ccco2)nc(Nc2ccc(F)cc2)c1[N+](=O)[O-]	-3	1	7	/	3	-14
CCN1[C@@H]2c3ccc(-c4ccccc4)c(=O)n3C[C@@H]2[C@@H](CO)[C@@H]1C(=O)NCC(F)(F)F	/	/	37*	-1	-4	/
Cc1ccc(S(=O)(=O)c2ccc(Oc3cccc(C)c3)cc2)cc1	-4	-25	/	/	-1	32*
CC(C)c1ccc(NC(=O)c2ccc3c(c2)CCN3S(C)(=O)=O)cc1	-4	82*	1	1	-4	1
O=C(C[C@H]1CC[C@@H]2[C@H](COC[C@@H](O)CN2Cc2cc(F)cc(F)c2)O1)NCc1cccc(F)c1	/	-17	8	-2	-4	/
Cc1cccc(Oc2nccc(C(F)(F)F)c2C(=O)Nc2ccc(F)cc2F)c1	-3	85*	2	/	/	1
CN1CCN(/N=C/c2ccc(N(C)c3ccccc3)cc2)CC1	3	-3	1	-4	/	-1
CC(C)CNC(=S)NNC(=O)c1csc2ccccc12	-9	10	/	/	2	8
Fc1ccc(/C=N/N2CCCCC2)c(F)c1	-4	66*	1	0	-1	-2
C[C@H]1CN([C@@H](C)CO)C(=O)CCCn2nncc2CO[C@@H]1CN(C)S(=O)(=O)c1cn(C)cn1	-5	2	9	1	-3	13
C#CC(=O)N(c1cc(OC)ccc1OC)C(C(=O)NC1CCCC1)c1cccs1 (stereo not given)	/	88*	/	/	-5	23
COc1ccc(OC)c(/C=N/NC(=O)c2cc[n+](CC(=O)c3ccccc3)cc2)c1	-6	-3	-3	37*	0	24
CCOc1ccc(CCN2C(=O)C(=O)N([C@@H](CC(C)C)CN3CCC[C@@H]3CN3C(=O)C(=O)NC[C@@H]3Cc3ccccc3)C[C@@H]2Cc2ccc(O)cc2)cc1	-5	11	2	2	0	54*
CC[C@H](C)[C@@H]1NC(=O)[C@@H](CC(C)C)NC(=O)[C@H](C(C)C)NC(=O)[C@H]2CSSC[C@H](NC1=O)C(=O)N2	-5	72*	6	3	1	/
CCN1/C(=C/C=C/C=C/C=C/c2sc3ccccc3[n+]2CC)Sc2ccccc21	-20	5	0	31*	-1	-62
CCn1c(-c2nn(-c3ccccc3)ccc2=O)n[nH]c1=S	-65	/	0	7	/	-1
Nn1c(SCCOc2ccc(Cl)cc2)nnc1-c1cccnc1	-5	8	0	47*	/	-4
CS(=O)(=O)c1ccc2nc(N)sc2c1	-4	-11	/	/	-12	11
SMILES	CaV13 ICDI inh	PGC1a acetyl inh	ERp5 inh	ERAP1 HTS inh	PglD inh	PDI turbidity
COc1ccc(-c2cnc3c(c2)C(=O)N([C@H](C)CO)C[C@@H](C)[C@@H](CN(C)C(=O)C2CCC2)O3)cc1	/	6	-2	1	2	/
CCCNC(=O)N1CCC2(CC1)CN(Cc1cccc(F)c1)[C@H](CO)c1[nH]c3cc(OC)ccc3c12	/	/	-2	0	/	/
Cc1ccc2c(c1)c1c3n2CCN(C(=O)CCl)C3CCC1 (stereo not given)	-22	/	3	0	2	59*
Cc1cccc2sc(N(CCCN(C)C)C(=O)c3ccc4ncsc4c3)nc12	-3	/	-4	76*	0	-8
COC(=O)CCCCCCCCCC[N+]1(C)CCCCC1	-17	/	/	/	/	19
Cc1cc(=O)oc2c(CN3CCN(C)CC3)c(O)c(Cl)cc12	/	/	2	86*	1	-12
CCC(C)n1c(=N)c(C#N)cc2c(=O)n3cc(C)ccc3nc21 (stereo not given)	57*	-1	-6	-5	/	-1
CC(=O)Nc1ccc2c(c1)C(=O)N(C)[C@@H]1CC[C@@H](CC(=O)NCCCN3CCOCC3)O[C@H]1CO2	/	2	/	/	/	/
CCCNC(=O)C[C@@H]1C[C@H]2c3cc(NC(=O)CC4CC4)ccc3O[C@H]2[C@H](CO)O1	/	0	62*	2	1	/
Cc1ccsc1C(=O)Nc1cc(Cl)ccc1-n1cncn1	-6	61*	1	-2	-1	2
CN(c1cccc(NS(=O)(=O)c2cccs2)c1)S(C)(=O)=O	/	51*	/	/	8	-9
C[C@H](CO)N1C[C@H](C)[C@@H](CN(C)Cc2ccc(C(F)(F)F)cc2)Oc2ccc(NS(=O)(=O)c3ccc(F)cc3)cc2C1=O	/	103*	12	2	5	/
COC(=O)C[C@H]1CC[C@H]2[C@@H](COc3ccc(NS(C)(=O)=O)cc3C(=O)N2C)O1	/	0	-4	1	/	/
CCCCN(C(=O)c1ccc([N+](=O)[O-])o1)c1c(N)n(CC(C)C)c(=O)[nH]c1=O	-5	6	1	87*	3	1
CCCC(=O)N1CC2(C1)CN(C(=O)C1CCCCC1)[C@H](CO)c1[nH]c3cc(OC)ccc3c12	/	/	36*	1	/	/
COc1cc(/C=C2/SC(=S)N(CC(=O)O)C2=O)ccc1OC(=O)c1ccco1	-3	/	-1	56*	-5	17
Cc1ccc2c(c1)-c1c(cnn1CC(=O)Nc1ccccc1N1CCN(C)CC1)CO2	46*	/	-3	3	-1	/
CO[C@H]1CN(C)C(=O)c2cc(NC(C)=O)ccc2OC[C@H](C)N(C(=O)c2ccc(F)cc2)C[C@@H]1C	/	-2	-9	1	0	/
Cc1ccccc1-c1cnc2c(c1)C(=O)N([C@H](C)CO)C[C@H](C)[C@H](CN(C)C(=O)c1cccnc1)O2	/	14	-2	0	3	/

Screens (PubChem)
